Drawing on PubChem BioAssay (Tox21), this text covers Potency for seven molecules.

Several values for one entry are separate records, joined by “and”; a condition that tells them apart may be missing. Equal entries are not always repeated. Results filed as inconclusive are left out. Where a structure was tested more than once in an assay, its records may differ in their call. Activity calls are given as the source filed them. Unless noted, calls come from the whole dose curve; as a rule, active = well fitted curve in the direction sought with a large enough effect in the repeat runs; inconclusive = weak or mixed curves; inactive = no such curve, though single readings can be large; an effect the other way counts as inactive or inconclusive. Starred links: 1 amine or outer side, 2 acyl side, 3 side chain; linkers in the order of their positions; H or OH if unused. Positions of bridges follow the written chain, without caps; N, C: chain ends. Non-standard residues stand in square brackets, D forms with d. Residues, ends and D or L forms follow the SMILES beside them. Chains are numbered I, II in the order given. Actinocin(9to1) = Cc1c2oc3c(C)ccc(C(=O)[*:1])c3nc-2c(C(=O)[*:2])c(N)c1=O; NMeV = CN[C@H](C(=O)O)C(C)C; Sar = CNCC(=O)O

Experiment [1] can be described thus: A CellTox Green Cytotoxicity Assay to monitor cytotoxicity in HepG2 cells - 0 hour (AID 1224882). Note: nearly all actives have a fitted effect of over 35% in size. The essentials: (§1)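 Nonlytic assay: viable cells exclude the dye, so fluorescence scales with cell death. HepG2 at 600 cells/well, compounds added after 5 h, signal read across 40 h.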
Experiment [2] is described as follows: A CellTox Green Cytotoxicity Assay to monitor cytotoxicity in HepG2 cells - 32 hour (AID 1224883). Note: nearly all actives have a fitted effect of over 50% in size. Note: potency is the fitted concentration of half-maximal effect. The essentials:
as §1

Experiment [3] can be described thus: A CellTox Green Cytotoxicity Assay to monitor cytotoxicity in HEK293 cells - 8 hour (AID 1224884). Note: nearly all actives have a fitted effect of over 35% in size. Note: potency is the fitted concentration of half-maximal effect. The gist of the method:
(§2)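 Seeding of HEK293 cells together with cytotoxicity dye preceded a 5 h incubation at 37 C/5% CO2. Test compounds in DMSO were then added and fluorescence monitored across 40 h.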

Experiment [4] in a line: qHTS RealTime-Glo MT Cell Viability Assay in HepG2 cells - 16 hour (AID 1224885). Note: nearly all actives have a fitted effect of over 50% in size. Note: potency is the fitted concentration of half-maximal effect. The essentials: (§3)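 HepG2 cells (600/well) were dispensed with RealTime-Glo reagents, incubated 5 h at 37 °C, then treated with compounds in DMSO for up to 40 h. Nonlytic NanoLuc luminescence reflecting viable cells was read at each stated time point.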
In general terms: qHTS replaces the single test concentration by a dilution series.

The nature of experiment [5]: A CellTox Green Cytotoxicity Assay to monitor cytotoxicity in HEK293 cells - 16 hour (AID 1224888). Note: nearly all actives have a fitted effect of over 35% in size. Note: potency is the fitted concentration of half-maximal effect. The essentials:
as §2

Experiment [6] in a line: qHTS RealTime-Glo MT Cell Viability Assay in HepG2 cells - 0 hour (AID 1224889). Note: nearly all actives have a fitted effect of over 50% in size. Note: potency is the fitted concentration of half-maximal effect. The gist of the method: as §3
Experiment [7] is described as follows: A CellTox Green Cytotoxicity Assay to monitor cytotoxicity in HepG2 cells - 8 hour (AID 1224890). Note: nearly all actives have a fitted effect of over 45% in size. The essentials: as §1
The nature of experiment [8]: qHTS assay to identify small molecule antagonists of the estrogen receptor alpha (ER-alpha) signaling pathway using the BG1 cell line in the presence of 0.1 nM 17-beta-estradiol - cell viability counter screen (AID 1259241). Note: nearly all actives have a fitted effect of over 40% in size. Note: potency is the fitted concentration of half-maximal effect. The gist of the method: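 VM7Luc4E2, 4,000 cells/well, phenol red-free medium + 10% charcoal-stripped FBS; 24 hr plating; cpd + 0.1 nM E2 final, 22 hr 37C/5% CO2; CellTiter-Fluor 30 min, fluorescence.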

Experiment [9] is described as follows: qHTS assay to identify small molecule antagonists of the androgen receptor (AR) signaling pathway using the MDA cell line in the presence of 0.5 nM R1881 - cell viability counter screen (AID 1259242). Note: nearly all actives have a fitted effect of over 45% in size. Note: potency is the fitted concentration of half-maximal effect. The gist of the method:
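R1881 at 0.5 nM final stimulated MDA-kb2 cells during 16 hr compound treatment at 37C. Cytotoxicity read: CellTiter-Fluor fluorescence after 30 min.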

Experiment [10] has as its target Estrogen receptor (Homo sapiens) (UniProt P03372). As to the kind of experiment: qHTS assay to identify small molecule antagonists of the estrogen receptor alpha (ER-alpha) signaling pathway using the BG1 cell line in the presence of 0.1 nM 17-beta-estradiol (AID 1259244). Note: nearly all actives have a fitted effect of over 50% in size. Note: potency is the fitted concentration of half-maximal effect. The gist of the method: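 VM7Luc4E2; 4xERE-luciferase; 0.1 nM E2 final; 22 h co-incubation, 37C; ONE-Glo luminescence after 30 min at room temperature.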

A short description of experiment [11]: qHTS assay to identify small molecule HDAC inhibitors (AID 1259364). Note: potency is the fitted concentration of half-maximal effect.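 Note: wild-type HCT-116 cells with endogenous class I/II HDAC activity; nearly all actives have a fitted effect of over 45% in size.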 The gist of the method:
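Relative class I and II HDAC activity is taken from the luminogenic signal in HCT-116 cells, with compound exposure 2 hr and reagent development 30 min at room temperature.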

Experiment [12] in a line: qHTS assay to identify small molecule HDAC inhibitors - cell viability counter screen (AID 1259365). The essentials: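 Luminescence from CellTiter-Glo, developed 30min at room temperature, reports viability of wild-type HCT-116 cells treated 2hr with compounds at 37 C and 5% CO2 after overnight plating.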
The nature of experiment [13]: qHTS assay to identify small molecule agonists of the sonic hedgehog signaling (Shh) pathway - cell viability counter screen (AID 1259366). Note: nearly all actives have a fitted effect of over 50% in size. Note: potency is the fitted concentration of half-maximal effect. The essentials:
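Cytotoxicity counter screen run in the same wells as the Shh reporter assay. NIH/3T3 cells carrying a Gli1 response element–driven luciferase were treated with DMSO-dissolved compounds for 24hr, and live-cell protease activity was measured with CellTiter-Fluor.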

Experiment [14] can be described thus: qHTS assay to identify small molecule antagonists of the sonic hedgehog signaling (Shh) pathway - cell viability counter screen (AID 1259367). Note: nearly all actives have a fitted effect of over 55% in size. Note: potency is the fitted concentration of half-maximal effect. The essentials: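 After a 4 hr settling period, 3T3 Gli1-Luc cells were treated with DMSO-dissolved chemicals and conditioned medium, kept 24 hr at 37C in 5% CO2, and assayed for viability by CellTiter-Fluor fluorescence following 1 hr reagent incubation.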

The nature of experiment [15]: qHTS assay to identify small molecule agonists of the sonic hedgehog signaling (Shh) pathway (AID 1259368; calls by dose curve;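 note: NIH/3T3-derived 3T3Gli1-Luc cells carrying a stable Gli1-driven firefly luciferase reporter; series mostly up to about 92 µM; nearly all actives have a fitted effect of over 15% in size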). The essentials: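 Mouse fibroblast (NIH/3T3) reporter cells with stably integrated Gli1-Luc were treated 24 hr with compound; firefly luciferase luminescence served as the read-out.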
Experiment [16] is described as follows: qHTS assay to identify small molecule antagonists of the sonic hedgehog signaling (Shh) pathway (AID 1259369; calls by dose curve; note: nearly all actives have a fitted effect of over 45% in size; note: potency is the fitted concentration of half-maximal effect). The gist of the method:
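Conditioned medium drives Shh signalling in 3T3Gli1-Luc cells; compounds in DMSO co-applied, 24hr at 37 C, then luciferase luminescence.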

The nature of experiment [17]: qHTS RealTime-Glo MT Cell Viability Assay in HEK293 cells - 24 hour (AID 1224886). Note: nearly all actives have a fitted effect of over 50% in size. Note: potency is the fitted concentration of half-maximal effect. The gist of the method: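 HEK293 cells seeded with NanoLuc/prosubstrate reagent, rested 5 h at 37 C, then dosed and kept at 37 C up to 40 h. Nonlytic real-time luminescence from viable cells read at 0, 8, 16, 24, 32 and 40 h.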
Experiment [18] is described as follows: qHTS RealTime-Glo MT Cell Viability Assay in HEK293 cells - 8 hour (AID 1224887). Note: nearly all actives have a fitted effect of over 50% in size. Note: potency is the fitted concentration of half-maximal effect. The gist of the method: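 Tox21 screen in HEK293 using RealTime-Glo MT chemistry, with cells and reagent co-dispensed. Luminescence proportional to viable cell number was captured at intervals during 40 h compound exposure at 37 C.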
Experiment [19] can be described thus: qHTS assay to identify small molecule phospholipidosis (PLD) inducers (AID 1259344; active = well fitted curve in the direction sought with a large enough effect; an effect the other way counts as inactive or inconclusive; note: potency is the fitted concentration of half-maximal effect). The gist of the method:
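HepG2 cells grown on collagen I take up LipidTOX Red while exposed to compound for 24 h; after fixation they are imaged at 20x and pit metrics are extracted.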

For experiment [20], the target named is Androgen receptor (Homo sapiens) (UniProt P10275). As to the kind of experiment: qHTS assay to identify small molecule antagonists of the androgen receptor (AR) signaling pathway using the MDA cell line in the presence of 0.5 nM R1881 (AID 1259243). Note: nearly all actives have a fitted effect of over 50% in size. Note: potency is the fitted concentration of half-maximal effect. The essentials: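 We exposed MDA-kb2 cells to compounds under 0.5 nM R1881 stimulation for 16 hr at 37C and quantified MMTV-driven luciferase by luminescence.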
Androgen receptor (Homo sapiens), sequence (P10275 whole entry, looked up): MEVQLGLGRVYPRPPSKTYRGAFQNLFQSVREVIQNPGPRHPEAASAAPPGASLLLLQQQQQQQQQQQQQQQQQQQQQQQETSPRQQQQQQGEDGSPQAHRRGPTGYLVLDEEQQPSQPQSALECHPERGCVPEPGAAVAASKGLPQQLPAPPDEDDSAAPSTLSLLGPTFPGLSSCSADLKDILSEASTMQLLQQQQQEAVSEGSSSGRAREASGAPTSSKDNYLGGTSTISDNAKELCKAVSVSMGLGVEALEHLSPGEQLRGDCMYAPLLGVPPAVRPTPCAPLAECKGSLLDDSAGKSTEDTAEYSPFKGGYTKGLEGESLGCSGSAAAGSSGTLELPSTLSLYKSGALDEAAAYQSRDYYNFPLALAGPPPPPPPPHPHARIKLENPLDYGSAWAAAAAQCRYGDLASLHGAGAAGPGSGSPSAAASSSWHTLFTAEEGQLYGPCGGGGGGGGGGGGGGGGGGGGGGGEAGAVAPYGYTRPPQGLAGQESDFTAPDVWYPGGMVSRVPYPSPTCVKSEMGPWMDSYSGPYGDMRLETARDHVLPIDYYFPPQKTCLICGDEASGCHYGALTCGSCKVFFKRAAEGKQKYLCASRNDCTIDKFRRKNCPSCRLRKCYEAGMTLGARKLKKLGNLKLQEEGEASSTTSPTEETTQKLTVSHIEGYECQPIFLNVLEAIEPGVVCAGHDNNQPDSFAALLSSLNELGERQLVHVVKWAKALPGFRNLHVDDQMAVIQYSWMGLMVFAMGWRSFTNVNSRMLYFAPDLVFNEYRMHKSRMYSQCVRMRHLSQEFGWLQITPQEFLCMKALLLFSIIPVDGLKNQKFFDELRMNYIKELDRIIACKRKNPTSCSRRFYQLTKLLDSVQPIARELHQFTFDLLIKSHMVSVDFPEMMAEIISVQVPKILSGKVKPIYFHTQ

Estrogen receptor (Homo sapiens), sequence (P03372 whole entry, looked up): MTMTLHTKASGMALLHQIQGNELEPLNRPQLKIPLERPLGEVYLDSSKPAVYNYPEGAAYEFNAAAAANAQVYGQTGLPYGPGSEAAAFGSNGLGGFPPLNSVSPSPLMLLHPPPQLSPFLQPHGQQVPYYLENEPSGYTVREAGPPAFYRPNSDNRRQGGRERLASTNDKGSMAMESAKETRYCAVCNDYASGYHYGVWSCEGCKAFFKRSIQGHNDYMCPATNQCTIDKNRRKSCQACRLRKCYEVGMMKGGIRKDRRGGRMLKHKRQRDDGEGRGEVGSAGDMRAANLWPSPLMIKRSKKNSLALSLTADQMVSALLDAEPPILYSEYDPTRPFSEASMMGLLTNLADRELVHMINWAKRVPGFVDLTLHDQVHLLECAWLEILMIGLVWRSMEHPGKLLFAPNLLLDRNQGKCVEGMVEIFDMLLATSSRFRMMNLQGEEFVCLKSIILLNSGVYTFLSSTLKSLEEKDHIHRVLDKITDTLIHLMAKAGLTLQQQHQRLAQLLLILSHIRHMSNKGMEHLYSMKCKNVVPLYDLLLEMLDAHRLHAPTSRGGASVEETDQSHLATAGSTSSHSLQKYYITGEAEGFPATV

With `O=C(Nc1ccccc1SSc1ccccc1NC(=O)c1ccccc1)c1ccccc1`, the Potency result in experiment [1], in experiment [3], in experiment [4], in [5], in experiment [6] and in experiment [7] was “inactive” in each case. Besides, the Potency entry in experiment [8], in [9], in [12] and in experiment [15] was “inactive” each time. The Potency in experiment [2] is 49 µM (active); in experiment [10], 27.4 µM (active) and inactive; in [11], 27.4 µM (active) and 19.3 µM (active); in experiment [13], 13.8 µM (active) and 13.7 µM (active); in experiment [14], 13.8 µM (active) and 12.2 µM (active); in experiment [16], 4.88 µM (active) and 5.45 µM (active).

For `C=CC(=O)OCCCCCCOC(=O)C=C`, the Potency entry in experiment [1], in experiment [2], in experiment [3], in experiment [5], in experiment [6] and in experiment [7] was “inactive” in each case. Further, the Potency result in experiment [8], in experiment [9], in experiment [10], in experiment [12] and in experiment [15] was “inactive” throughout. Besides, the Potency is 43.6 µM (active) in [17]; 31 µM (active) and 61.1 µM (active) in [13]; 54.5 µM (active) in experiment [14]; 19.6 µM (active) and 19.3 µM (active) in [16].

As for `CCCCCC(=O)O[C@]1(C(C)=O)CC[C@H]2[C@@H]3CCC4=CC(=O)CC[C@]4(C)[C@H]3CC[C@@]21C`, the Potency result in [1], in [2], in experiment [3], in experiment [18], in [5] and in [7] was “inactive” in each case. In addition, the Potency entry in [8], in experiment [19], in [11], in experiment [13] and in experiment [15] was “inactive” each time. For the same molecule, the Potency in [17] is 24.4 µM (active); in [6], 4.34 µM (active); in [10], 48.2 µM (active); in [14], 68.1 µM (active) and inactive.

In the case of `Nc1ccc(O)cc1`, the Potency result in [1], in [2], in experiment [3], in experiment [5], in experiment [7] and in experiment [19] was “inactive” in each case. For the same molecule, the Potency entry in experiment [11] and in experiment [15] was “inactive” throughout. The Potency in [4] is 57.1 µM (active) and inactive; in [17], 40.4 µM (active) and inactive; in experiment [18] it was 40.4 µM (active) and inactive; in experiment [9], 50.4 µM (active) and inactive; in experiment [20] it was 25.3 µM (active) and inactive; in experiment [10] it was 28.4 µM (active) and inactive. The Potency was 17.9 µM (active) in experiment [13]; 31.8 µM (active) and inactive in experiment [14]; 7.99 µM (active) and inactive in [16].

In the case of `NC(=Nc1ccccc1)Nc1ccccc1`, the Potency entry in [1], in experiment [2], in [3], in experiment [4], in [18] and in experiment [5] was “inactive” in each case. Further, the Potency result in experiment [6], in experiment [7], in [8], in [9], in experiment [19] and in experiment [13] was “inactive” each time. In addition, the Potency result in experiment [14] and in experiment [15] was “inactive” in each case. Further, the Potency was 10.9 µM (active) in experiment [10]; 686 nM (active) and inactive in experiment [11]; 2.43 µM (active) in experiment [16].

Consider `CNCCC(Oc1ccc(C(F)(F)F)cc1)c1ccccc1` (centres undefined), for which the Potency result in [1], in [8], in [11], in [12] and in [15] was “inactive” each time. In addition, the Potency in experiment [2] is 48.4 µM (active) and 16.9 µM (active); in experiment [3], 26.8 µM (active); in [5], 23.9 µM (active); in [9] it was 29.8 µM (active); in [19] it was 10 µM (active); in [13], 60.3 µM (active) and 29.8 µM (active). For the same molecule, the Potency in experiment [14] is 26.9 µM (active) and 29.8 µM (active); in [16], 15.2 µM (active).

With `Cc1c2oc3c(C)ccc(C(=O)N[C@@H]4C(=O)N[C@H](C(C)C)C(=O)N5CCC[C@H]5C(=O)N(C)CC(=O)N(C)[C@@H](C(C)C)C(=O)O[C@@H]4C)c3nc-2c(C(=O)N[C@@H]2C(=O)N[C@H](C(C)C)C(=O)N3CCC[C@H]3C(=O)N(C)CC(=O)N(C)[C@@H](C(C)C)C(=O)O[C@@H]2C)c(N)c1=O` (I: T[dV]P[Sar][NMeV] / II: T[dV]P[Sar][NMeV]; ester I:1-I:C, II:1-II:C; linker I:N-II:N via Actinocin(9to1)), the Potency entry in experiment [1], in [3], in [5], in experiment [6], in experiment [7] and in experiment [19] was “inactive” each time. For the same molecule, the Potency result in experiment [11] was “inactive”. Moreover, the Potency was 0.0213 µM (active) in [2]; 8.47 µM (active) and 9.52 µM (active) in [4]; 16.9 nM (active) and 23.9 nM (active) in experiment [17]; 26.6 µM (active) in experiment [8]; 26.6 nM (active) and 9.4 nM (active) in experiment [20]; 23.7 nM (active) and 53.1 nM (active) in experiment [10]. Moreover, the Potency is 42.1 nM (active) and 168 nM (active) in [13]; 42.1 nM (active) and 119 nM (active) in experiment [14]; 0.0021 µM (active) in [16].
